PubChem BioAssay (NCI)
The panel holds about 83,000 compounds, 20% with a hit somewhere; the sample as a whole holds those more often.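 Testing used 96-well plates and a 48-hour single-concentration exposure. Example: -40 means 40% of the starting cells died.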 Values without a mark were called inactive. Calls of active or inactive are those of the source. The calls were made as follows: active = growth percent below 10; inactive = the rest.

Tests used:
Assay in all cases: NCI-60 one-dose screen, 48 h (100 = growth as untreated, 0 = no growth, -100 = all killed)
Settings in all cases: 10 µM unless noted
[1] = system: NCI-H23 lung
[2] = system: NCI-H226 lung
[3] = system: NCI-H322M lung
[4] = system: HOP-62 NSCLC
[5] = system: NCI-H460 lung
[6] = system: HOP-92 NSCLC
[7] = system: NCI-H522 lung
[8] = system: 786-0 renal
[9] = system: COLO 205 colon
[10] = system: DU-145 prostate
[11] = system: MALME-3M melanoma
[12] = system: MDA-MB-231 breast
[13] = system: RXF 393 renal
[14] = system: SF-295 CNS
[15] = system: SF-539 CNS
[16] = system: UACC-257 melanoma
[17] = system: M14 melanoma
[18] = system: A549/ATCC NSCLC
[19] = system: K-562 leukemia
[20] = system: SF-268 CNS

SMILES: O=c1[nH]c2ccc([N+](=O)[O-])cc2c(=O)o1
- growth [1]: 101%
- growth [2]: 108%
- growth [3]: 97.6%
- growth [4]: 103%
- growth [5]: 103%
- growth [6]: 79.5%
- growth [7]: 100%
- growth [8]: 112%
- growth [9]: 109%
- growth [10]: 117%
- growth [11]: 106%
- growth [12]: 107%
- growth [13]: 101%
- growth [14]: 105%
- growth [15]: 102%
- growth [16]: 104%
- growth [17]: 108%

SMILES: CNC(=O)Oc1ccc(N(C)C)cc1C(C)C
- growth [1]: 103%
- growth [2]: 92.6%
- growth [3]: 91.1%
- growth [4]: 99.5%
- growth [5]: 107%
- growth [7]: 92.2%
- growth [18]: 94.9%
- growth [8]: 102%
- growth [9]: 115%
- growth [10]: 101%
- growth [19]: 129%
- growth [11]: 72.1%
- growth [12]: 103%
- growth [13]: 73.8%
- growth [20]: 101%
- growth [14]: 118%
- growth [15]: 89.7%
- growth [16]: 105%
- growth [17]: 97.2%

SMILES: c1cnc2[nH]cc(-c3csc(-c4cn(CCCCN5CCCCC5)c5ccccc45)n3)c2c1
- growth [1]: 95.2%
- growth [2]: 95.3%
- growth [3]: 87.4%
- growth [4]: 82.4%
- growth [5]: 76.3%
- growth [6]: 48.3%
- growth [7]: 98.5%
- growth [8]: 80.7%
- growth [9]: 6.47% (active)
- growth [10]: 107%
- growth [19]: 10.9%
- growth [11]: 92.8%
- growth [12]: 83.3%
- growth [13]: 87.3%
- growth [20]: 86.1%
- growth [14]: 94.8%
- growth [15]: 86.5%
- growth [16]: 112%
- growth [17]: 50.2%

SMILES: CCCc1cc(O)c2c3c(c(=O)oc2c1)CN(C)CC3
- growth [1]: 54.5%
- growth [2]: 38.9%
- growth [3]: 42.9%
- growth [4]: 28.6%
- growth [5]: 11.9%
- growth [6]: 81.6%
- growth [7]: 18.4%
- growth [8]: 55%
- growth [9]: 21%
- growth [10]: 43%
- growth [19]: 12%
- growth [11]: -1.24% (active)
- growth [12]: 60.4%
- growth [13]: 10.9%
- growth [20]: 37%
- growth [15]: 31.7%
- growth [16]: 68.5%
- growth [17]: 16.4%

SMILES: C[N+](C)(C)Cc1cc(Cl)ccc1O
- growth [1]: 97.7%
- growth [2]: 98.6%
- growth [3]: 87.3%
- growth [4]: 101%
- growth [5]: 110%
- growth [6]: 93.2%
- growth [7]: 80.6%
- growth [8]: 100%
- growth [9]: 107%
- growth [10]: 108%
- growth [19]: 99.9%
- growth [11]: 93.2%
- growth [12]: 109%
- growth [13]: 110%
- growth [20]: 106%
- growth [14]: 108%
- growth [15]: 102%
- growth [16]: 96.5%
- growth [17]: 94.8%

SMILES: Clc1ccc2nnnn2n1
- growth [1]: 54.4%
- growth [2]: 66.6%
- growth [3]: 85.2%
- growth [4]: 55.7%
- growth [5]: 20.7%
- growth [6]: -3.54% (active)
- growth [7]: 13.2%
- growth [8]: 23%
- growth [9]: -77.3% (active)
- growth [10]: 3.28% (active)
- growth [19]: -11.3% (active)
- growth [11]: 66.2%
- growth [12]: 36.8%
- growth [20]: 25%
- growth [14]: 67.7%
- growth [15]: 47%
- growth [16]: 41.1%
- growth [17]: 37.7%

SMILES: O=[As](O)(O)c1ccccc1[As](=O)(O)O
- growth [1]: 99.9%
- growth [2]: 112%
- growth [3]: 121%
- growth [4]: 110%
- growth [5]: 116%
- growth [6]: 95.9%
- growth [7]: 106%
- growth [8]: 119%
- growth [9]: 111%
- growth [10]: 109%
- growth [19]: 107%
- growth [11]: 115%
- growth [12]: 103%
- growth [13]: 120%
- growth [20]: 99.3%
- growth [15]: 96.3%
- growth [16]: 101%
- growth [17]: 116%

SMILES: COC(C(=O)[C@@H](O)[C@@H](C)O)[C@@H]1Cc2cc3cc(O[C@H]4C[C@@H](O[C@H]5C[C@@H](O)[C@H](O)C(C)O5)[C@H](O)C(C)O4)c(C)c(O)c3c(O)c2C(=O)[C@H]1O[C@H]1C[C@@H](O[C@H]2C[C@@H](O[C@H]3C[C@@H](O)[C@@H](O)C(C)O3)[C@@H](O)C(C)O2)[C@H](O)C(C)O1 (some centres not stated)
- growth [1]: -0.735% (active)
- growth [2]: -22.2% (active)
- growth [3]: 14%
- growth [4]: -4.46% (active)
- growth [5]: 7.75% (active)
- growth [6]: 13.3%
- growth [7]: -23.7% (active)
- growth [8]: -1.51% (active)
- growth [9]: -43.3% (active)
- growth [10]: 17.5%
- growth [19]: 9.59% (active)
- growth [11]: -38.7% (active)
- growth [12]: 3.75% (active)
- growth [13]: -60.5% (active)
- growth [20]: 24.4%
- growth [14]: 12.9%
- growth [15]: 1.03% (active)
- growth [16]: -38.6% (active)
- growth [17]: 8.68% (active)
